# Among all 48,000 compounds or so, about 13,000 (27%) showed an effect of 50% or more. This is one part of the list.
# Test system: Wolbachia pipientis
# Experiment: Anti-Wolbachia Cell-Based Screen
# Assay type: functional
# Design: scale not given: in the data most compounds retested in dose-response had high values
# Conditions: 5 µM
row,Structure (SMILES),Percent Effect
1,Cc1c(C(=O)N2CCSCC2)sc2nc(C(F)(F)F)ccc12,-6%
2,Cc1nn(C)c2nc(N3CCC(C(O)Cc4ccccc4)CC3)sc12 (centres undefined),-11.76%
3,Cc1occc1CNC(=O)C1CCCN1C(=O)C1CC1 (centres undefined),-6.321%
4,CCNc1ncc(CN2C[C@H]3CC[C@@H]2CN(C(=O)C2CCC2)C3)cn1,-9.372%
5,O=C(O)C(F)(F)F.O=C(c1ccncc1)N1CCOC2(COCCN(c3cncnc3)C2)C1 (centres undefined),-8.943%
6,CCCn1ncc(CN2C[C@@H]3CCCN3C[C@H]2Cc2ccccc2)c1C,112.1%
7,CC(C)c1nn(C)c(Cl)c1CNCC(=O)N1CCN(C)CC1.Cl,99.42%
8,CCOCCCNc1ncc(-c2onc(C)c2C)c(-c2ccco2)n1,100.1%
9,CC1CCCN(CCNC(=O)c2cncnc2C(C)C)C1 (centres undefined),11.51%
10,CCOCc1cnc2n1CCN(Cc1cccs1)C2C.O=C(O)C(F)(F)F (centres undefined),10.91%
11,N#CCCN(Cc1ccco1)C(=O)CN1CCCC1c1cccs1 (centres undefined),-7.66%
12,COc1cccc(C(=O)N2CC[C@@H]3[C@H](CC2)N(C)CCS3(=O)=O)c1.O=C(O)C(F)(F)F,-1.721%
13,O=C(CCn1cncn1)NCC(c1ccco1)N1CCCC1 (centres undefined),144.5%
14,COc1ccc(C(=O)NCC(c2cccn2C)N2CCN(C)CC2)cc1 (centres undefined),104.9%
15,CC(Oc1ccc(F)cc1F)C(=O)N1CCC2(CCCO2)CC1 (centres undefined),-4.107%
16,O=C(O)c1c(Cl)ncn1-c1cccc2ccccc12,101.1%
17,Cn1cncc1CNC1CC2(CCN(S(C)(=O)=O)CC2)c2ccccc21.O=C(O)C(F)(F)F (centres undefined),-9.896%
18,CCC(=O)Nc1ccc2c(c1)C1(CCOCC1)CN2CCOC.O=C(O)C(F)(F)F,101.5%
19,CN(C)C(=O)c1cn[nH]c1C1CCCN1Cc1nccn1C.O=CO (centres undefined),83.24%
20,COC(=O)C(CNC(=O)Nc1cn[nH]c1)Cc1cccc(C)c1 (centres undefined),-11.43%
21,Cn1nc(-c2ccc(F)cc2)cc1C(=O)NCCn1ccnc1,186.2%
22,CC1CN(C)c2ccccc2CN1C(=O)c1cscn1 (centres undefined),-10.99%
23,CS(=O)(=O)CCN(Cc1cccc(O)c1)C1CCC(O)CC1 (centres undefined),-5.154%
24,CNC(=O)c1cc2c(nc1NCC(C)C)CCN(S(=O)(=O)C1CC1)CC2,-0.7375%
25,O=C(O)CCc1cc2n(n1)CCCN(C(=O)c1ccc3cc[nH]c3c1)C2,-27.67%

row,Structure (SMILES),Percent Effect
1,COCCN(Cc1cccs1)c1nc(CCN)nc2ccccc12,106.1%
2,Cn1cc(C2CCCN2C(=O)c2cnc(C3CC3)s2)cn1 (centres undefined),90.11%
3,Cc1ncsc1C(=O)N1CCc2[nH]nc(-c3ccc4c(c3)OCO4)c2C1,-9.39%
4,CSc1nsc(NC(=O)c2cc(C3CC3)nn2C)n1,105.4%
5,Cc1nc(C)c(C(=O)N2CCCC2c2nnc3n2CCCCC3)s1 (centres undefined),13.74%
6,CS(=O)(=O)N1CCC(C(=O)N2CCN(Cc3cccc(Cl)c3)CC2)CC1,-5.012%
7,Cc1nccn1CC1CCCN(C(=O)c2cnn(C)c2)C1 (centres undefined),93.77%
8,Cc1cc(CN(C2CC2)C(C)C(C)C)on1 (centres undefined),26.3%
9,CC(c1cccc(S(N)(=O)=O)c1)N(C)CCOC(C)(C)C (centres undefined),105.4%
10,O=C(c1ccc(Br)o1)N1CCN(Cc2ccc(OC(F)(F)F)cc2)CC1,-3.633%
11,COc1ccnc(N2CCN(C(=O)CCc3cnn(C)c3)CC2)n1,36.6%
12,CCc1ncnc2c1CCN(c1ncc(F)cn1)CC2,-14.13%
13,O=C1N(Cc2cccc(F)c2F)CCCC1(O)CNCc1ccccc1 (centres undefined),16.03%
14,FC(F)(F)c1[nH]nc2c1CN(Cc1ccccc1)CC2,-6.07%
15,CCC(C)(C)NC(=O)C1CC(=O)N(CC2CC2)C1 (centres undefined),3.552%
16,Cc1ccccc1-n1cnnc1SCC(=O)NCC1CCCO1 (centres undefined),6.164%
17,CS(=O)(=O)C1=C(O)C(=O)N(c2ccccc2)C1c1ccccc1 (centres undefined),110.5%
18,O=C(N1CCc2ccccc2CC1)C1(O)Cc2ccccc2C1,1.099%
19,CSc1ccc2cc(CN(C)CCO)c(=O)[nH]c2c1,-7.247%
20,O=C(C1CCCOC1)N1CCc2ccc(F)cc21 (centres undefined),-7.553%
21,COCCN(C/C=C/c1ccccc1)Cc1ncc[nH]1,16.38%
22,CC(c1cccnc1)N1CCN(CCO)CC1 (centres undefined),9.024%
23,CCOCCCC(=O)NCC(c1ccccc1)N1CCc2sccc2C1 (centres undefined),0.7933%
24,Cc1ccc(CNC(c2ccc(F)cc2)c2nccn2C)o1 (centres undefined),6.945%
25,O=C(O)C(F)(F)F.O=C(O)C(F)(F)F.O=C(O)[C@]12CCCN(Cc3ccsc3)C[C@H]1CN(c1ccccn1)C2,-13.21%

row,Structure (SMILES),Percent Effect
1,Cc1cc(NCCCNc2cccnc2)n2nc(C)c(C)c2n1,88.33%
2,Cc1cc2cc(C(=O)N3CCN(CCO)[C@@H]4CS(=O)(=O)C[C@@H]43)ccc2o1,-0.6581%
3,O=C(c1cccnc1)N1CCCC(Cc2nccs2)C1 (centres undefined),104.8%
4,CCCc1ccc(C(=O)N2CCn3c(nnc3C(C)C)C2)cc1,1.679%
5,CC1CCN(CC2CCN(C(=O)c3c[nH]c4ncccc34)CC2)CC1,-10.12%
6,OCC1(O)CCCN(Cc2ccc(-c3cc[nH]n3)s2)CC1 (centres undefined),3.83%
7,OC(COCc1ccccc1F)CN1CCc2c(ncn2C2CC2)C1 (centres undefined),-3.372%
8,Nc1nc2c(c(NCc3ccc(C(=O)N4CCCC4)cc3)n1)CCCC2,-8.867%
9,CNC(=O)c1cccc(CNC2CCCSc3ccccc32)c1 (centres undefined),-0.5699%
10,Cc1ccccc1CN1CCCN(C2CCOC2=O)CC1 (centres undefined),1.458%
11,CCOC(=O)c1n[nH]cc1CN1CCCC(N(C)Cc2ccccc2)C1 (centres undefined),-2.39%
12,CCC(C)NC(=O)c1cc(S(=O)(=O)N2CCCC2)c(C)s1 (centres undefined),99.85%
13,CC(C)N1CCCC1c1nc(N(C)C)ncc1I (centres undefined),51.47%
14,Cc1ccnc(OC[C@@]23CCO[C@@H]2CCN(c2ncc(F)cn2)C3)n1.O=C(O)C(F)(F)F,-3.381%
15,CC(C)c1ncncc1C(=O)N1CCN(Cc2cscn2)CC1,-5.142%
16,COc1cccc(OCCNS(C)(=O)=O)c1,78.58%
17,CCc1ccc(CN2CCc3[nH]nc(C(=O)N4CCNC(=O)C4)c3C2)o1,-23.7%
18,COC(=O)c1cc(NC(=O)NCC2CCS(=O)(=O)C2)ccc1Cl (centres undefined),-31.29%
19,CN1CC(=O)N(c2cccc(F)c2)CC12CCN(Cc1cccnc1)C2.O=C(O)C(F)(F)F.O=C(O)C(F)(F)F.O=C(O)C(F)(F)F (centres undefined),-7.08%
20,O=C(CSCC1CC1)N1CCCC(c2nccn2Cc2ccncc2)C1 (centres undefined),26.77%
21,O[C@@H]1CN(CC2=Cc3cc(Cl)ccc3OC2)CC[C@H]1N1CCCCCC1,0.906%
22,COCC1CN(Cc2ccoc2)Cc2cn(C)nc21 (centres undefined),2.216%
23,CCC1CN(C(=O)c2cccnc2O)CCC(=O)N1Cc1ccccc1 (centres undefined),-1.189%
24,Fc1cccc(CNc2cncc(-n3cccn3)n2)c1,9.755%
25,Clc1ccc(CN2CCN(Cn3nccc3-c3cccnc3)CC2)s1,6.087%

row,Structure (SMILES),Percent Effect
1,CC(C)NC(=O)[C@@H](NC(=O)N1CCN(c2ccc(Cl)cc2)CC1)C(C)C,-4.425%
2,CC1CN(Cc2cccnc2)CCN1c1ccc2nncn2n1 (centres undefined),111.3%
3,Cc1ncsc1CCN(C)C(=O)c1c(O)cccc1O,-0.9599%
4,COCCS(=O)(=O)N1CCN(c2cccc(O)c2)CC1,9.959%
5,Cc1nn(CC(C)C)c(N(C)C)c1CNCc1ccccc1CO,116.8%
6,CCc1nc(C2CCCN(C(=O)c3ccc4[nH]cnc4c3)C2)no1 (centres undefined),87.55%
7,COc1cccc(OCCCc2cncc(C(N)=O)c2)c1,-6.464%
8,CN(C)C(=O)N1CC2(CCOCC2)c2cc(NS(=O)(=O)C3CC3)ccc21,-3.56%
9,CSCC(=O)N1CCCN(c2ccccc2C)CC1,124.1%
10,O=C1CC2(CCN(CCO)CC2)CN1Cc1cc(F)cc(F)c1,-5.03%
11,CCOc1ccnc(N2CCN(C(=O)c3cn[nH]c3CC)CC2)n1,-0.2597%
12,Cc1nc(N(Cc2ccncc2)CC2CCCO2)c2ccsc2n1 (centres undefined),2.161%
13,CC1CN(CC(=O)Nc2ccncc2)CCN1c1nccs1 (centres undefined),150.9%
14,Cc1[nH]c(=O)[nH]c(=O)c1CN1CCCC(CCc2c(F)cccc2F)C1 (centres undefined),-22.77%
15,N#Cc1ccnc(SCC2CN=C(N3CCOCC3)S2)c1 (centres undefined),11.27%
16,CN(C)S(=O)(=O)NC(=O)CC(c1ccccc1)C(F)(F)F (centres undefined),-3.128%
17,CSCCC(=O)N1CCC(c2nccn2Cc2cscn2)CC1,-27.24%
18,CCn1cc(-c2c(C)c(C3CCOC(C)(C)C3)nc(N)c2C#N)cn1 (centres undefined),115.2%
19,O=C1N(CC2CCC2)CCCC12CCN(S(=O)(=O)c1cccnc1)C2 (centres undefined),16.59%
20,O=C1N(c2ccccc2)Cc2n[nH]c(=O)n21,-1.221%
21,Cc1cccc(S(=O)(=O)N2CCC3(CC2)CC(N(C)C)CO3)c1 (centres undefined),-10.34%
22,CN(Cc1ccc(F)cc1)C(=O)NCc1nnc2n1CCC2,105%
23,Cc1c(C(=O)NC2(C#N)CCSC2)cnn1-c1ccccc1Cl (centres undefined),-17.58%
24,Cc1nc(-c2ccccc2)n(CC(=O)NC2CCCCC2)n1,105.1%

# Source: ChEMBL document CHEMBL3988442, “University of Dundee, Small-Polar-MMV Screening Library” (2021)
